Measured values taken from PubChem BioAssay AID624330 (Southern Research Specialized Biocontainment Screening …, 2012).
Screen size: about 340,000 compounds; about 2,100 (0.62%) were called active.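 The calls were made as follows: active = first-screen hits whose inhibition reached a set limit at any dose in the follow-up dose series; inconclusive = inhibition above the set first-screen limit but never retested; inactive = the rest.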 Only a sample is shown. Results with a measured potency or affinity are listed apart.

The compounds below were run against Rac GTPase-activating protein 1 (Homo sapiens) (UniProt Q9H0H5) (assay: MgcRacGAP GTPase-activating activity inhibitors, confirmation, biochemical, ADP Hunter fluorescence, primary and confirmatory (AID 624330;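 also: fluorescence reports GDP produced by GAP-driven GTP hydrolysis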)). Conditions: MgcRacGAP-stimulated Rac1 GTP hydrolysis, at 30 µM, hits give high values, GST-tagged Rac1 F28L mutant substrate.
Sequence of Rac GTPase-activating protein 1 (Homo sapiens) (Q9H0H5 whole entry, looked up): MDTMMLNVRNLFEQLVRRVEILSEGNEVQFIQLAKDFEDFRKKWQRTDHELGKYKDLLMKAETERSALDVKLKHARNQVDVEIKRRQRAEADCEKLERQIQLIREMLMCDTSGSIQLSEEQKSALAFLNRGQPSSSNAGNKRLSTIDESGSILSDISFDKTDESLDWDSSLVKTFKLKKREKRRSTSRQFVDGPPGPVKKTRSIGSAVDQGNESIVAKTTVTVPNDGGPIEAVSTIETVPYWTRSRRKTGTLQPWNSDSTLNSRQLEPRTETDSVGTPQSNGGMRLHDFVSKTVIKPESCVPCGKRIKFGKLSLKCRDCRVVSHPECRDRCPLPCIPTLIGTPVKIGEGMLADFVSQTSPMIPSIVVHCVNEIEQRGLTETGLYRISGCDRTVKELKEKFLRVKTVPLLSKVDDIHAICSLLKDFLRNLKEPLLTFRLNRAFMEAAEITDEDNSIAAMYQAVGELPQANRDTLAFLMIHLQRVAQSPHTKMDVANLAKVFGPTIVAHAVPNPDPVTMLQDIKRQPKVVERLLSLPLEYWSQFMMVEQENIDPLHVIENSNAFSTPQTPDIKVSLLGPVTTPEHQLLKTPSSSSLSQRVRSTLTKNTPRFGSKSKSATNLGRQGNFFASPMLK

inhibition, inactive:
O=C(NNc1nc2c(F)cccc2s1)c1ccccc1 3.05%
CC(=O)NC(CC(=O)NCCc1ccccc1)c1ccccc1 (stereo not drawn) 5.84%
COc1cc(/C=C/C(=O)O)cc(S(=O)(=O)N(CC(C)C)CC(C)C)c1OC 3.78%
Cc1cc(OC(C)C(=O)NCCCN2CCOCC2)c2c(C)cc(=O)oc2c1 (stereo not drawn) 5.41%
CCN1C[C@@H]2[C@@H]3C(=O)N(C)C(=O)[C@@H]3[C@](Cc3ccccc3)(C(=O)OC)N2C1=NCc1ccccc1 8.57%
COc1cccc(NC(=O)COc2ncnc3sc(C)c(C)c23)c1 5.65%
CCOc1ccccc1/C=C(/NC(=O)c1ccccc1)C(=O)N(CC)CC 5.35%
CC[C@]12C(=O)N(C)C[C@H]([C@@H]3C(=O)N(C)C(=O)[C@@H]31)N2C(=O)c1ccc(F)cc1 7.98%
CNS(=O)(=O)c1cccc(C(=O)OCC(=O)C23CC4CC(CC(C4)C2)C3)c1 2.1%
COc1ccc(/C=N/NC(=O)COc2cccc3cccnc23)cc1OC 12%
COCc1cc(C)nc(OCC(=O)N/N=C/c2ccccc2)c1C#N 5.88%
O=C(COc1ccccc1[N+](=O)[O-])N/N=C/c1ccncc1 3.99%
O=C(COc1ccccc1[N+](=O)[O-])N/N=C/c1ccc(O)c([N+](=O)[O-])c1 5%
O=C(COc1cccc2cccnc12)N/N=C/c1ccccc1O 9.73%
COCc1cc(C)nc(OCC(=O)N/N=C/c2ccc(C)cc2)c1C#N 6.19%
CC(C(=O)NCC1CCCCC1)N(C)Cc1ccc(Cl)cc1 (stereo not drawn) 9.97%
NC(=O)c1ccc(NC(=O)CCc2nc3ccccc3s2)cc1 9.08%
Fc1ccccc1CN1CCN(c2ncccn2)CC1 18.2%
COc1ccc(CN2CCN(C(=O)c3cccnc3)CC2)cc1Br 26.4%
COc1ccccc1C(=O)N1CCN=C1SCc1cccnc1 9.35%
COc1cccc(OC)c1C(=O)N1CCN(Cc2ccncc2)CC1 17.3%
COc1ccccc1C(=O)N1CCN(CCc2ccccc2)CC1 5.14%
CCOc1ccccc1/C=C/c1nc2ccccc2[nH]c1=O -3.6%
CSCCC(=O)N(C)CC1CCN(CCc2cccc(C(F)(F)F)c2)CC1 -11.6%
COc1cc(OC)nc(NC(=O)NS(=O)(=O)c2ccc(OC(F)(F)F)cc2)n1 7.78%
COc1ccc2nc(SCC(=O)NC3CCCCC3C)[nH]c2c1 (stereo not drawn) 6.19%
COc1ccc(C(O)(C(C)C)C(CN2CCOCC2)c2ccc(Cl)cc2)cc1 (stereo not drawn) 3.23%
COc1ccc(-c2cnnc(N/N=C/c3ccc(O)cc3)n2)cc1 15.5%
COc1ccc(/C=N/Nc2cc(C)nc(NS(=O)(=O)c3ccc(C)cc3)n2)cc1 8.72%
COc1ccc(-c2cnnc(N/N=C/c3ccc(O)c(OC)c3)n2)cc1 28.9%
COc1cc(/C=N/Nc2cc(C)nc(NS(=O)(=O)c3ccc(C)cc3)n2)ccc1O 23.4%
COc1cc(/C=N/Nc2nc(C)cc(C)n2)cc(OC)c1OC 18.6%
COc1cc(/C=N/Nc2nc(C)cc(C)n2)ccc1OC(=O)c1ccco1 12.7%
Oc1ccccc1/C=N/NC1=NCCCCC1 -4.7%
Oc1ccc(/C=N/NC2=NCCCCC2)cc1 14.8%
CC(=O)NCc1nc2ccccc2n1Cc1ccccc1F 2.14%
Cc1cccc(C(=O)OCC(=O)NC2CCCCCCC2)c1 -0.77%
Cc1cc(C)c(C#N)c(SCc2nc3ccccc3[nH]2)n1 11.2%
CCN(C(=O)c1ccccc1)c1ccc([N+](=O)[O-])cc1 6.29%
C=CCn1c(N)cc(=O)nc1SCC(=O)Nc1ccc2ccccc2c1 6.15%
NC1=NC(c2ccccc2)CC(=O)N1 (stereo not drawn) 0.78%
COc1ccc(OC)c(CN2CCN(CC(=O)Nc3ccccc3C(=O)NC3CC3)CC2)c1 3.43%
Cc1ccc(-n2c(CNc3cccc(Cl)c3)n[nH]c2=S)cc1 -10.3%
CCN(CC)S(=O)(=O)c1cccc(C(=O)NCC2CCCO2)c1 (stereo not drawn) -3.29%
S=C(c1ccc(-c2ccccc2Cl)o1)N1CCOCC1 10.6%
COc1cc(/C=N\Nc2nc(-c3ccc(C)cc3)c(NC(C)=O)s2)ccc1O 17.7%
COc1cc(/C=N/Nc2nnc3c(n2)[nH]c2ccccc23)ccc1O 9.92%
CCNc1nc(NCC)nc(N/N=C/c2ccc(Br)cc2)n1 4.59%
COc1ccccc1/C=N/NC1=NCCCCC1 4.83%
COc1ccc(/C=N/NC2=NCCCCC2)cc1 -0.36%
CCNc1nc(NCC)nc(N/N=C/c2ccccc2)n1 5.89%
Cc1ccc(/C=N/Nc2nc(C)cc(C)n2)cc1 6.97%
Cc1cc(C)nc(N/N=C/c2ccc(Cl)cc2)n1 7.83%
CS(=O)(=O)N(CC(=O)N1CCCC1)c1cc(Cl)ccc1Cl 8.42%
Cc1ccc(S(=O)(=O)NCC(c2ccco2)N2CCc3ccccc3C2)cc1 (stereo not drawn) 2.71%
Cc1c(N(C)S(=O)(=O)c2ccc(Cl)c(C(=O)NCC3CCCO3)c2)c(=O)n(-c2ccccc2)n1C (stereo not drawn) 1.31%
O=C(Nc1nnc(C2CC2)s1)C1CCCCC1 3.57%
CCOc1ccc(CCNC(=O)COC(=O)c2ccc(OC(C)C)cc2)cc1OCC -0.74%
CCOc1ccccc1CN1CCC(N2CCC(C(=O)NC3CC3)CC2)CC1 9.11%
CCOc1ccccc1CN1CCC(O)CC1 15.6%
CCOc1ccc(C(=O)NCCC(=O)NCCCC(=O)O)cc1 -5.31%
O=C(CCS(=O)(=O)c1ccc(Cl)cc1)Nc1nnc(-c2ccco2)o1 3.12%
COc1ccc(CCNC(=O)Cc2cccc(C(F)(F)F)c2)cc1OC 8.81%
COc1ccc(NC(=O)NCCc2cccc(Cl)c2)cc1OC 11.4%
COc1ccc(CNCCc2ccc([N+](=O)[O-])cc2)c(OC)c1OC 25.1%
COc1ccccc1CNC(=O)CCSCc1cccc(Cl)c1 -0.5%
COc1cccc(CNCc2ccccc2OC)c1 22.3%
COc1ccccc1CNCc1cc(Br)ccc1OC 23.1%
COc1ccc(CNCc2ccc(C(F)(F)F)cc2)cc1OC 2.76%
COc1cccc(CNCCO)c1OCc1ccc(Cl)cc1 9.58%
O=C(NCc1ccco1)C1CCCN(c2nnc(-n3cccc3)s2)C1 (stereo not drawn) 14.7%
C=CCn1c(SCC(=O)NC2(C)CCS(=O)(=O)C2)nc2ccccc21 (stereo not drawn) 1.26%
Cn1c(N)c(C(=O)CSc2nc3ccccc3n2-c2ccccc2)c(=O)n(C)c1=O 4.85%
CCOC(=O)CNC(=O)C1c2ccccc2Oc2ccccc21 3.51%
Cc1csc(NC(=O)c2ccncc2)n1 7.69%
Cc1cc(=O)[nH]c(SCC(=O)Nc2ccccc2[N+](=O)[O-])n1 6.16%
CC(=O)N(C)c1ccc(N=Nc2ccc3ncccc3c2)cc1 -1.54%
COc1ccc(/C=N/NC(=O)c2sc3nc(C)cc(C)c3c2N)cc1 9.68%
O=C(O)C1Nc2c(C(F)(F)F)ccc(Cl)c2C2C=CCC12 (stereo not drawn) -3.26%
CC(C)C1Nc2c(O)cc(Cl)c([N+](=O)[O-])c2C2C=CCC21 (stereo not drawn) 11.3%
CCCCn1nc(C(=O)N(CC(C)C)c2c(N)n(CCCC)c(=O)[nH]c2=O)c2ccccc2c1=O 9.52%
COc1ccccc1-c1nnc(SCC(=O)NC2CCS(=O)(=O)C2)n1N (stereo not drawn) 8.87%
Cc1cnc(C(=O)OCC(=O)c2ccc(-c3ccccc3)cc2)cn1 -1.23%
Cc1cnc(C(=O)Oc2c(C)ccc(C)c2C)cn1 -0.23%
Cc1ccc(S(=O)(=O)N2CCC(C(=O)NCCc3ccccc3)CC2)cc1 2.72%
CSCCC(NC(=O)c1ccccc1Cl)C(=O)NNC(=O)c1ccncc1 (stereo not drawn) 7.49%
c1ccc(Cn2cc(-c3ccccc3)cn2)cc1 6.79%
COc1ccc(C(C#N)=C2C=CC(=NO)C(C)=C2Cl)cc1 21.7%
COc1ccc(C(C#N)=C2C=C(Cl)C(=NO)C=C2Cl)cc1 -1.89%
COC(=O)c1ccc(NC(=O)CN2CCN(c3ccccn3)CC2)cc1 2.35%
CC(=O)Nc1ccc(NC(=O)CN2CCN(c3ccccn3)CC2)cc1 6.59%
CC(C)c1ccc(NC(=O)CN2CCN(c3ccccn3)CC2)cc1 7.53%
O=C(CN1CCN(c2ccccn2)CC1)Nc1ccccc1 -4.1%
CN1CCN(C(=O)c2cnn3c(C(F)(F)F)cc(-c4ccc5c(c4)OCO5)nc23)CC1 9.9%
O=c1[nH]c2c(s1)C(c1ccc(O)cc1)C1C3CCC(C3)C1S2 (stereo not drawn) 11.5%
C[C@H](NC(=O)[C@H](Cc1ccccc1)n1c(=O)[nH]c2ccccc2c1=O)C(=O)N1CCC[C@H]1C(=O)O -3.53%
O=C1C=C(NCCc2cc(Br)c(O)c(Br)c2)C(=O)c2ncccc21 9.18%
COc1ccc(CCN2C(=O)c3cccnc3C2=O)cc1OC 12.5%
